Data as given in PubChem BioAssay (EPA / NIEHS).
Results filed as inconclusive are left out. Activity calls are given as the source filed them. The calls were made as follows: active = hit-call score of the fitted dose curve at least 0.9, where 1 is the maximum; inconclusive = response in the unintended direction; inactive = score below 0.9.

Legend:
[1] = target: human Phosphoinositide 3-kinase alpha (PI3Ka), PIK3CA (gene 5290) (UniProt P42336); assay: NVS_ENZ_hPI3Ka: NovaScreen (NVS) Enzymatic Assay for human Phosphoinositide 3-kinase alpha (PI3Ka) (AID 2283196)
How it was run: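 Duplicate single-point screen (25 uM), then singleton dose-response (max 50 uM) for compounds meeting the threshold. Cell-free kinase reaction, 1 h; fluorescent mobility-shift readout.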

[2] = target: human Phosphodiesterase 10 (PDE10), PDE10A (gene 10846) (UniProt Q9Y233); assay: NVS_ENZ_hPDE10: NovaScreen (NVS) Enzymatic Assay for human Phosphodiesterase 10 (PDE10) (AID 2283195)
How it was run: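 Fluorescence readout after mobility-shift separation of substrate and product, 1 h reaction with recombinant human enzyme. Single-concentration duplicates at 25 uM, then concentration-response up to 50 uM for chemicals reaching threshold; DMSO baseline.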

[3] = target: human Protein Tyrosine Phosphatase Receptor Type M (PTPRM), PTPRM (gene 5797) (UniProt P28827); assay: NVS_ENZ_hPTPRM: NovaScreen (NVS) Enzymatic Assay for human Protein Tyrosine Phosphatase Receptor Type M (PTPRM) (AID 2283215)
How it was run: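 Read-out is fluorescence after electrophoretic separation of substrate and product, taken 1.33 h post-dosing with recombinant enzyme. Compounds screened at 25 uM in duplicate, then concentration series for actives; activity as signal loss relative to DMSO.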

[4] = target: human Sirtuin 3 (SIRT3), SIRT3 (gene 23410) (UniProt Q9NTG7); assay: NVS_ENZ_hSIRT3: NovaScreen (NVS) Enzymatic Assay for human Sirtuin 3 (SIRT3) (AID 2283222)
How it was run: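 Cell-free enzyme assay with recombinant protein and fluorescent substrate, product separated by electrophoretic mobility shift; read 1 hour after dosing. Screened in duplicate at 25 uM, then singleton concentration-response up to 50 uM; loss of signal versus DMSO.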

[5] = target: guinea pig Leukotriene D4 Receptor (LTD4), CYSLTR1 (gene 100135514) (UniProt Q2NNR5); assay: NVS_GPCR_gLTD4: NovaScreen (NVS) G Protein-Coupled Receptor Assay for guinea pig Leukotriene D4 Receptor (LTD4) (AID 2283248)
How it was run: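 Guinea pig lung membrane preparation; bound radioligand measured by filter scintillation after 1 h, loss of signal versus DMSO marking displacement. Compounds tested at 25 uM in duplicate, hits retested to max 50 uM.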

Sequence of human Phosphodiesterase 10 (PDE10), PDE10A (gene 10846) (Q9Y233 whole entry, looked up): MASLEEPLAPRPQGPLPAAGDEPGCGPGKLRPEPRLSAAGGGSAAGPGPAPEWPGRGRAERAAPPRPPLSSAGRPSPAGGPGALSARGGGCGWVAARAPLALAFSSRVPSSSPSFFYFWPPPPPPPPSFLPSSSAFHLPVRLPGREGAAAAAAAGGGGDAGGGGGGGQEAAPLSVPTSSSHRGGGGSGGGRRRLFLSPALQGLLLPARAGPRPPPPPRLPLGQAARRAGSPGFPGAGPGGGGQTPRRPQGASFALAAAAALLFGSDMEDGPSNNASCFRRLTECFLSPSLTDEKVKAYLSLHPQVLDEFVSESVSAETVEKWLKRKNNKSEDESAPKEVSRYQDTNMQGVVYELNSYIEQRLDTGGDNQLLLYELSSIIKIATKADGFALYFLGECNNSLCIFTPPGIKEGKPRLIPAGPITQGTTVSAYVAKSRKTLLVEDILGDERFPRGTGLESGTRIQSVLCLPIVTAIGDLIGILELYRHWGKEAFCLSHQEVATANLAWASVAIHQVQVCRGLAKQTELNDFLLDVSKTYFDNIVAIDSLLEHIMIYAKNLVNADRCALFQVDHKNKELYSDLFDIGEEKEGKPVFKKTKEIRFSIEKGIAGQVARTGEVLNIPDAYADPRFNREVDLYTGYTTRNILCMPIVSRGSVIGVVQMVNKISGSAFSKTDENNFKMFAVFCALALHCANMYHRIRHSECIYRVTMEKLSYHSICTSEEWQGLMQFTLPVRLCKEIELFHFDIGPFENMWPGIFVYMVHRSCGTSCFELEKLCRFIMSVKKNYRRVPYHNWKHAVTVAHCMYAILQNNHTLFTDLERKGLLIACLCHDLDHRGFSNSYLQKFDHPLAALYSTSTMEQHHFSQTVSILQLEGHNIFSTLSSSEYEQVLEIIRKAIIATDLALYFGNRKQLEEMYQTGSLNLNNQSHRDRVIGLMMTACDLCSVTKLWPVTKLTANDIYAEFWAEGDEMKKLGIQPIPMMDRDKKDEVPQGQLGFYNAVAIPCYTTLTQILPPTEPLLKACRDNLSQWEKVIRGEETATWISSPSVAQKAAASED
Sequence of human Phosphoinositide 3-kinase alpha (PI3Ka), PIK3CA (gene 5290) (P42336 whole entry, looked up): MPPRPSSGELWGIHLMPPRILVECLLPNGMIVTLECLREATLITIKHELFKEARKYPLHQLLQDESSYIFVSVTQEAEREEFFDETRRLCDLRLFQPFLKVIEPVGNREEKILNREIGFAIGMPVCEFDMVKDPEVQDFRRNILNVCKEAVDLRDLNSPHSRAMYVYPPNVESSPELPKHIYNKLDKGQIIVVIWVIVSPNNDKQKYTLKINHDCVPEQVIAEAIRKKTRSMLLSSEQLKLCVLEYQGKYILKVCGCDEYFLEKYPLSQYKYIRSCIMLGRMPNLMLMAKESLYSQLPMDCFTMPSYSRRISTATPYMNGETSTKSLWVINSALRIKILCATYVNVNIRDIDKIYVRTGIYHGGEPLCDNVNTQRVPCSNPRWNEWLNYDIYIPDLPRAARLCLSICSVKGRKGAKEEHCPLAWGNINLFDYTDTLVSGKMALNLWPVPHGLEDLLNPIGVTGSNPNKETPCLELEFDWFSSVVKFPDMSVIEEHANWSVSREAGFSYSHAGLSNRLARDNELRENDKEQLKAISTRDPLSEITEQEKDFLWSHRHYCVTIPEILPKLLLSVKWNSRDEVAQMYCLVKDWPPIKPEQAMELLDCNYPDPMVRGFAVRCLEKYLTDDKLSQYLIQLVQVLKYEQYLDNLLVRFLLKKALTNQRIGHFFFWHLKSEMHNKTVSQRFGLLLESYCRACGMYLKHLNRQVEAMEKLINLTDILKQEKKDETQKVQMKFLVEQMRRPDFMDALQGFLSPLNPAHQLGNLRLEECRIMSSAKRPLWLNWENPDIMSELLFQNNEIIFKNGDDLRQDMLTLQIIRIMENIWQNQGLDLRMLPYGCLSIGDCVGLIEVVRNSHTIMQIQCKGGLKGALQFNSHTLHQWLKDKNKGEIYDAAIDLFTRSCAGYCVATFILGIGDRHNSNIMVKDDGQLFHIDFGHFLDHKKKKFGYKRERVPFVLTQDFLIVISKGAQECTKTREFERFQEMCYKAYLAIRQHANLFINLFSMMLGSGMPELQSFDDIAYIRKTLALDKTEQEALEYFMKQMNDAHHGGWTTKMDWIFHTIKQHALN
Sequence of guinea pig Leukotriene D4 Receptor (LTD4), CYSLTR1 (gene 100135514) (Q2NNR5 whole entry, looked up): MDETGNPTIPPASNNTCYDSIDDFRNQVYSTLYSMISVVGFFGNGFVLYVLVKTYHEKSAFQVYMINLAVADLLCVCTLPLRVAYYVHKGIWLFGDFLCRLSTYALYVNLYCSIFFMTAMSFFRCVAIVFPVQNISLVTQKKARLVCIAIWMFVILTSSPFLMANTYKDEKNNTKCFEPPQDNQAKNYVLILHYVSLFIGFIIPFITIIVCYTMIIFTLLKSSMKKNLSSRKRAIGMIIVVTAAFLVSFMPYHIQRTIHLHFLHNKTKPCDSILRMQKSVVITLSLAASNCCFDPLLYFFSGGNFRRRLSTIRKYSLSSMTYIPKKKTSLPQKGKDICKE
Sequence of human Protein Tyrosine Phosphatase Receptor Type M (PTPRM), PTPRM (gene 5797) (P28827 whole entry, looked up): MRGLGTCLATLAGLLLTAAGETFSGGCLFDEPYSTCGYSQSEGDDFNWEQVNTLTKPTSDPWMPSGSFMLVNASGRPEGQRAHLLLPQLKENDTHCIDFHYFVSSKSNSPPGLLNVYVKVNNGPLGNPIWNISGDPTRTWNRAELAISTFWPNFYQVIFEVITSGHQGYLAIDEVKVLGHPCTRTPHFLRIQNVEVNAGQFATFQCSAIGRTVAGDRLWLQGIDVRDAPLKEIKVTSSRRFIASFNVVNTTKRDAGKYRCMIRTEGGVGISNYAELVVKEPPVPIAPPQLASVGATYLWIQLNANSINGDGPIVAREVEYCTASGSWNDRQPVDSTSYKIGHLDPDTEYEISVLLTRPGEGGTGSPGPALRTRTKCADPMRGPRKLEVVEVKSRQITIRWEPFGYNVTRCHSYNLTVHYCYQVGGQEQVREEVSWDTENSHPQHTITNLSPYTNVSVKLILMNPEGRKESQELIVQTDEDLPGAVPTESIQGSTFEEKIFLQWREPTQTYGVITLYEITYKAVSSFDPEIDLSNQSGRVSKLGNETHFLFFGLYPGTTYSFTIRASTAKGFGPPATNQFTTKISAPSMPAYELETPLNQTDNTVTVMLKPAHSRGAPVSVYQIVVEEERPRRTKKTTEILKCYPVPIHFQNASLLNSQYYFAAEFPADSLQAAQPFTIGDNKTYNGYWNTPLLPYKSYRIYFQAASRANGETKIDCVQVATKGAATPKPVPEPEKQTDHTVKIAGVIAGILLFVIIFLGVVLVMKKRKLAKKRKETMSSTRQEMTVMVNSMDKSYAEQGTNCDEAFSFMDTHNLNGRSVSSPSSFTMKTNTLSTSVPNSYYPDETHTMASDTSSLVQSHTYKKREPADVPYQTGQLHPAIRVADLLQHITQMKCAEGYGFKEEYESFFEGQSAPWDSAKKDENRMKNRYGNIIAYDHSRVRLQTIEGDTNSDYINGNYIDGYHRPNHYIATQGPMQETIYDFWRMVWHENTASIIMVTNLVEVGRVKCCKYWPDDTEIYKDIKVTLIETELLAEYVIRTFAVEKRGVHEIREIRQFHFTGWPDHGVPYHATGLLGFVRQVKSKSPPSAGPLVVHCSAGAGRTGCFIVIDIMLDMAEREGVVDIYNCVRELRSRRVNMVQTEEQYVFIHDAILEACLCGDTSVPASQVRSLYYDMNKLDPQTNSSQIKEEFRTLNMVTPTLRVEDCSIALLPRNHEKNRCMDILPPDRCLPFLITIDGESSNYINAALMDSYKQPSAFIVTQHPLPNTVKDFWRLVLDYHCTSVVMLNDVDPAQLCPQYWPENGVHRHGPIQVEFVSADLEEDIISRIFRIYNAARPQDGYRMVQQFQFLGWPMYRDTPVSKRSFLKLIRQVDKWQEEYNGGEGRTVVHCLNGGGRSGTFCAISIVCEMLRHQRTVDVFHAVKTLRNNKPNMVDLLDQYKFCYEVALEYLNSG
Sequence of human Sirtuin 3 (SIRT3), SIRT3 (gene 23410) (Q9NTG7 whole entry, looked up): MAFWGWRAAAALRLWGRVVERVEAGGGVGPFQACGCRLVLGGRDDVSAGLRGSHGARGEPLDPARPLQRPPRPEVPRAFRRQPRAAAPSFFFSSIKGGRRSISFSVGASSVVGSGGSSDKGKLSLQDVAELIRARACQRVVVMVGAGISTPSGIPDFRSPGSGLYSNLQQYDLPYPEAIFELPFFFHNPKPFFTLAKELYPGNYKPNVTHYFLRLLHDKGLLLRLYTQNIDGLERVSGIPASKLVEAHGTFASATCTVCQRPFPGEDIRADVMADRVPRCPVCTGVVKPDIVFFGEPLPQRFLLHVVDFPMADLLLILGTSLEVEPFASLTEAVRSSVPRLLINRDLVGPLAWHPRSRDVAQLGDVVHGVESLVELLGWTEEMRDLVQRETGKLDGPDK

For CC(C)Cc1ccccc1, the outcome [1] was “inactive”.
In the case of CCOC(=O)CCCCCCCCC(=O)OCC, the outcome [2] is reported as “inactive”.
N#CCCCC(C#N)CCC#N (centres undefined) was tested, and the outcome [1] was “inactive”.
C=CC(=O)OCC(CO)(COC(=O)C=C)COC(=O)C=C was tested, and the outcome [1] was “inactive”.
C[C@]12CC[C@@H]3c4ccc(O)cc4CC[C@H]3[C@@H]1CC[C@@H]2O was tested, and the outcome [3] was “inactive” and the outcome [4] was “inactive”.
For CC(O)COCC(C)O (centres undefined), the outcome [2] was “inactive”.
For S=c1[nH][nH]c(=S)s1, the outcome [2] was “inactive” and the outcome [1] was “inactive”.
For CCCCCCOC(C)=O, the outcome [2] was “inactive” and the outcome [1] was “inactive”.
With CC(C)(C)c1cc(CCC(=O)OCCSCCOC(=O)CCc2cc(C(C)(C)C)c(O)c(C(C)(C)C)c2)cc(C(C)(C)C)c1O the outcome [2] was “inactive”.
CCO[Si](CCC#N)(OCC)OCC was tested, and the outcome [2] was “inactive”.
In the case of CC1=CC(C)C(C=O)C(C)C1 (centres undefined) (tested in a mixture with another compound), the outcome [5] is reported as “inactive”.
